One may read the AC50 as the concentration giving half of the maximal activity seen.

Experimental findings from PubChem BioAssay (EPA / NIEHS) are described below.

Active and inactive are the calls of the source. The calls were made as follows: active = hit-call score of the fitted dose curve at least 0.9, where 1 is the maximum; inactive = score below 0.9.

Read-out in experiment [1]: TIMP metallopeptidase inhibitor 2 (TIMP2), TIMP2 (gene 7077)
The experiment in a line: BSK_KF3CT_TIMP2: BioMAP Diversity Plus: KF3CT Assay for TIMP metallopeptidase inhibitor 2 (TIMP2) Biomarker Activity (AID 2283071). The note with it: primary human keratinocytes with fibroblasts; actives raise or lower the signal. In outline: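 Chemicals were dosed onto human skin primary co-cultures of keratinocytes and foreskin fibroblasts, and TIMP-2 was measured by ELISA after 24 hours. Activity in either direction was fitted relative to DMSO.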

Read-out in experiment [2]: Transforming growth factor beta 1 (TGFb1), TGFB1 (gene 7040)
Briefly: BSK_KF3CT_TGFb1: BioMAP Diversity Plus: KF3CT Assay for Transforming growth factor beta 1 (TGFb1) Biomarker Activity (AID 2283072). The note with it: primary human keratinocytes with fibroblasts; actives raise or lower the signal. A digest of the protocol: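 KF3CT co-culture (keratinocytes + fibroblasts), 24 h exposure → TGF-b1 ELISA → bidirectional fit, DMSO = baseline. Parallel SRB total-protein staining (0.1% SRB, 10% TCA fixation, 560 nm) for cytotoxicity.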

Read-out in experiment [3]: Matrix Metallopeptidase 9 (MMP9), MMP9 (gene 4318)
Briefly: BSK_KF3CT_MMP9: BioMAP Diversity Plus: KF3CT Assay for Matrix Metallopeptidase 9 (MMP9) Biomarker Activity (AID 2283074).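 As to AC50: MMP9 protein level quantified by ELISA in the co-culture.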 The note with it: primary human keratinocytes with fibroblasts; actives raise or lower the signal. In outline:
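MMP-9 quantified by ELISA after 24 h chemical treatment of primary human skin keratinocyte/fibroblast co-cultures; gain or loss fitted against DMSO, with parallel SRB staining (0.1% SRB, 560 nm) for overt cytotoxicity.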

Read-out in experiment [4]: urokinase plasminogen activator (uPA), PLAU (gene 5328)
The experiment in a line: BSK_KF3CT_uPA: BioMAP Diversity Plus: KF3CT Assay for urokinase plasminogen activator (uPA) Biomarker Activity (AID 2283075). The note with it: primary human keratinocytes with fibroblasts; actives raise or lower the signal. In outline: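 ELISA read-out of uPA 24 h after dosing human skin keratinocytes co-cultured with foreskin fibroblasts. Signal change fitted both ways relative to DMSO; sulforhodamine B on parallel cultures marks overt cytotoxicity.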

Read-out in experiment [5]: E-selectin (Homo sapiens) (UniProt P16581)
Briefly: BSK_LPS_Eselectin: BioMAP Diversity Plus: LPS Assay for Eselectin Biomarker Activity (AID 2283077). The note with it: primary human HUVEC with PBMC; actives raise or lower the signal. In outline:
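Primary human vascular co-culture (endothelium plus PBMC) was dosed with chemical, then E-selectin quantified by ELISA at 24 h. Endpoint values derive from bidirectional curve fitting relative to DMSO.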

Read-out in experiment [6]: Interleukin-8 (IL8), CXCL8 (gene 3576)
The experiment in a line: BSK_LPS_IL8: BioMAP Diversity Plus: LPS Assay for Interleukin-8 (IL8) Biomarker Activity (AID 2283078). The note with it: primary human HUVEC with PBMC; actives raise or lower the signal. A digest of the protocol:
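Readout is IL-8 by ELISA, taken 24 h after compounds were added to LPS-stimulated endothelial/PBMC co-cultures. Both increases and decreases relative to DMSO control were scored through bidirectional fitting.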

Experiment [7] in a line: BSK_LPS_SRB: Viability Assessment in the BioMAP Diversity Plus: LPS Assay (AID 2283079).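 Also: total protein by sulforhodamine B absorbance as a cytotoxicity measure; measured one day after compound addition; fitted in both directions against DMSO so loss or gain of signal counts.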 As to conditions: primary human HUVEC with PBMC. In outline: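 Readout is SRB absorbance at 560 nm (0.1% stain, TCA-fixed parallel cultures) as a total-protein cytotoxicity measure. Cells: primary human umbilical vein endothelium plus peripheral blood mononuclear cells, 24 h after chemical exposure; DMSO served as baseline.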

Read-out in experiment [8]: Interleukin-1 alpha (IL1a), IL1A (gene 3552)
Briefly: BSK_LPS_IL1a: BioMAP Diversity Plus: LPS Assay for Interleukin-1 alpha (IL1a) Biomarker Activity (AID 2283080). As to conditions: primary human HUVEC with PBMC; actives raise or lower the signal. A digest of the protocol: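 ELISA read-out of IL-1 alpha from a human primary vascular co-culture (endothelium plus PBMC) under LPS, sampled 24 hours post-dosing. Activity was fitted in both directions relative to DMSO controls.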

Read-out in experiment [9]: C-C motif chemokine 2 (Homo sapiens) (UniProt P13500)
Briefly: BSK_KF3CT_MCP1: BioMAP Diversity Plus: KF3CT Assay for Monocyte Chemoattractant Protein 1 (MCP1/CCL2) Biomarker Activity (AID 2283073). The note with it: primary human keratinocytes with fibroblasts; actives raise or lower the signal. In outline: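 ELISA readout of MCP-1 after 24 h chemical dosing of a human skin primary co-culture of keratinocytes and foreskin fibroblasts. Activity was fitted in both directions against DMSO.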

E-selectin (Homo sapiens), sequence (P16581 whole entry, looked up): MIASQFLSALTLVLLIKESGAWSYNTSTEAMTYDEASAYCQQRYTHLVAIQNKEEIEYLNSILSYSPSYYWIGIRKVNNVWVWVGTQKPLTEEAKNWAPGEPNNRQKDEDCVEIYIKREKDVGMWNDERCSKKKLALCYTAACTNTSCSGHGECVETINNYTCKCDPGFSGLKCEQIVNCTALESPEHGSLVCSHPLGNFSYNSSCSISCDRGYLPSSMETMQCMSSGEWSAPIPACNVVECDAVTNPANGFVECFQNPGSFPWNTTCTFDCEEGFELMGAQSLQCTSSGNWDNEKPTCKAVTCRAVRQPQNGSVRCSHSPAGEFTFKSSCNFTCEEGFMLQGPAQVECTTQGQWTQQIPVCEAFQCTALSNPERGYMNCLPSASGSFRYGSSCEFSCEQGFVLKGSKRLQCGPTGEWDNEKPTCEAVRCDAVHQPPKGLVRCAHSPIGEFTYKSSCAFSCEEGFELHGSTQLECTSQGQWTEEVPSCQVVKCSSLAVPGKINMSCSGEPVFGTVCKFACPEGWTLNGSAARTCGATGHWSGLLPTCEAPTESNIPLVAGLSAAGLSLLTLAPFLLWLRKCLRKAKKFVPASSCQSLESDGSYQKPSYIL

Take `Cc1cccc([N+](=O)[O-])c1`: the outcome in [1], in [2], in experiment [3], in [4], in experiment [5] and in experiment [6] was inactive. Also, the result in experiment [7] and in experiment [8] was inactive.

In the case of `CCCCCCCCCC[N+](C)(C)CCCCCCCCCC`, the AC50 is 4.71 µM (active) in [1]; 3.03 µM (active) in experiment [2]; 4.69 µM (active) in experiment [9]; 4.56 µM (active) in [3]; 5.24 µM (active) in experiment [4]; 4.41 µM (active) in experiment [5]. In addition, the values for the AC50 in [6], in [7] and in experiment [8] were 5.86 µM (active), 5.32 µM (active) and 3.75 µM (active), respectively.

In the case of `c1ccc(-c2ccccc2)cc1`, the outcome in experiment [1], in experiment [2], in [3], in experiment [4], in experiment [5] and in experiment [6] was inactive. Moreover, the result in experiment [7] and in experiment [8] was inactive.

Consider `O=C(O)C(F)(F)C(F)(F)C(F)(F)C(F)(F)C(F)(F)F`, for which the result in experiment [1], in experiment [2], in experiment [9], in experiment [3], in [4] and in [5] was inactive. Also, the result in [6], in experiment [7] and in experiment [8] was inactive.

As to `C=CC(=O)NCNC(=O)C=C`, the result in experiment [1], in [2], in experiment [9], in [3], in experiment [4] and in experiment [5] was inactive. For the same compound, the outcome in experiment [6], in experiment [7] and in experiment [8] was inactive.

Regarding `CCCCCCOC(=O)c1ccccc1C(=O)OCCCCCC`, the outcome in experiment [1], in experiment [2], in experiment [9], in experiment [3], in experiment [4] and in experiment [5] was inactive. Further, the outcome in experiment [7] and in experiment [8] was inactive. Further, the AC50 in experiment [6] is 20 µM (active).

For `Cc1cc(-c2ccc(N)c(C)c2)ccc1N`, the outcome in experiment [1], in experiment [2], in [9], in [3], in experiment [4] and in experiment [5] was inactive. Also, the result in experiment [6], in experiment [7] and in experiment [8] was inactive.

Take `CO/C=C(/C(=O)OC)c1ccccc1COc1cccc(C(F)(F)F)n1`: the result in experiment [1], in experiment [9], in experiment [4] and in experiment [8] was inactive. Further, the AC50 in [2] was 5.13 µM (active); in experiment [3], 12.7 µM (active); in experiment [5], 7.16 µM (active); in experiment [6], 3.06 µM (active); in [7], 10.6 µM (active).

Consider `ClC(Cl)=C(c1ccc(Cl)cc1)c1ccc(Cl)cc1`, for which the AC50 is 27 µM (active) in experiment [1]; 32.6 µM (active) in experiment [2]; 20 µM (active) in experiment [9]; 20 µM (active) in experiment [3]; 38.7 µM (active) in [4]; 30.6 µM (active) in [5]. The AC50 in experiment [6] was 32.1 µM (active); in experiment [8], 26.6 µM (active).

Regarding `CCCN(CCC)N=O`, the result in experiment [1], in experiment [2], in experiment [9], in [3], in experiment [4] and in experiment [5] was inactive. The result in experiment [6], in experiment [7] and in [8] was inactive.

Take `CC#Cc1cc(C)nc(Nc2ccccc2)n1`: the outcome in experiment [1], in [2], in experiment [9], in [3], in experiment [4] and in [5] was inactive. Also, the outcome in [6], in experiment [7] and in [8] was inactive.

`Cc1ccccc1[N+](=O)[O-]`: the result in [1], in [2], in [9], in experiment [3], in experiment [4] and in experiment [5] was inactive. Besides, the result in [6], in [7] and in experiment [8] was inactive.

As to `CCC(C)c1cc([N+](=O)[O-])cc([N+](=O)[O-])c1O` (centres undefined), the result in [1], in experiment [2] and in experiment [4] was inactive. Also, the AC50 was 11.6 µM (active) in experiment [9]; 12.6 µM (active) in experiment [3]; 27 µM (active) in experiment [5]; 27.5 µM (active) in [6]; 20 µM (active) in [7]; 29.2 µM (active) in [8].

`CCC(C)(CC)c1cc(NC(=O)c2c(OC)cccc2OC)on1`: the outcome in experiment [1], in experiment [2], in [9], in experiment [3], in experiment [4] and in [5] was inactive. Also, the result in experiment [6], in experiment [7] and in experiment [8] was inactive.

Take `O=C(NC(=O)c1cc(F)c(F)cc1Cl)Nc1cc(F)ccc1N1CCC(C(=O)O)CC1`: the outcome in experiment [1], in [2], in [9], in experiment [3], in [4] and in [5] was inactive. In addition, the outcome in [6], in experiment [7] and in experiment [8] was inactive.

In the case of `C[C@]12CCC(=O)C=C1CC[C@@H]1[C@@H]2CC[C@]2(C)C(=O)CC[C@@H]12`, the result in experiment [1], in experiment [2], in experiment [9], in experiment [3], in experiment [4] and in experiment [5] was inactive. In addition, the outcome in experiment [6], in [7] and in experiment [8] was inactive.

For `CCOCCOC(C)=O`, the result in experiment [1], in experiment [2], in [9], in [3], in experiment [4] and in experiment [5] was inactive. The result in [6], in experiment [7] and in [8] was inactive.

For the compound `O=C(NC(=O)c1c(F)cccc1F)Nc1cc(Cl)c(OC(F)(F)C(F)F)c(Cl)c1`, the outcome in experiment [1], in experiment [2], in [9], in experiment [3], in experiment [4] and in [5] was inactive. The outcome in [6], in experiment [7] and in experiment [8] was inactive.
